High-throughput results deposited in PubChem by Broad Institute.
Statin myotox sup – suppressors of simvastatin-induced myotoxicity in C2C12 myotubes | ATP luminescence, 48 h; scaled: DMSO 0, geranylgeraniol control 100 | rescue of ATP level, % at 7.49 µM | 330,000 compounds, 0.78% hits;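 active = mean ATP rescue above about 67%, or every replicate alone reaching that limit, limit read from the data, passing the limit was not always enough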;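 also: myotubes were challenged with 10 µM simvastatin during compound exposure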
HIV Env fusion – HIV envelope-mediated fusion inhibition. AID 651610. inhibition, % at 12.3 µM. HeLa-JRFL Env/CEM21 cell fusion, luciferase. 360,000 compounds, 1.1% hits;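 active = mean replicate inhibition score of at least 50 and every replicate individually at or above 50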;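 also: 0% = plate neutral controls and 100% = maraviroc near 300 nM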
PAX8 reporter – lowers PAX8-driven luciferase in RMG-I cells | inhibition, % at 12.6 µM | 360,000 compounds, 1.2% hits | RMG-I TPO-luciferase reporter, SteadyGlo, 24 h;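 active = mean replicate inhibition at least 60% with every replicate also reaching 60%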;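 also: luciferase light reporting Pax8 driven TPO promoter activity; plate controls were median of neutral control wells for no effect and mitoxantrone controls for full effect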
GSIS activator – GLuc luminescence reporter in INS-1E cells, primary screen for activators of glucose-dependent secretion of insulin; INS-1E GLuc reporter insulin secretion, 2-3 h; activation, % at 16.6 µM; 370,000 compounds, 0.61% hits;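 active = lowest replicate activation of at least 40%, so every replicate reaches that level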;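 also: 0% = median of neutral control wells and 100% = median of IBMX positive control wells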
miR-122 sensor – blocks miR-122 activity in Huh7 sensor cells; Huh7 miR-122 Renilla luciferase sensor, 48 h; neutral wells = 0, positive control = 100; activation (reporter increase), % at 12.5 µM; 340,000 compounds, 0.3% hits; AID 602342;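 active = mean replicate activation score at least 90 and every replicate individually at or above 90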;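 also: higher luciferase means less miR-122 activity so hits act as miR-122 inhibitors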
EWS-Fli block – blocks EWS/Fli oncoprotein-driven transcription. A673 NR0B1-luciferase reporter, viability-normalised. 350,000 compounds, 0.67% hits. inhibition, % at 12.6 µM. AID 651661;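 active = mean inhibition of at least 50% after viability correction, with every replicate also passing that limit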;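 also: firefly luciferase signal divided by Alamar Blue viability fluorescence both relative to DMSO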
* marks the source's active call; other numbers are inactive results; i = inactive; ? = inconclusive; / = no result given; [ ] = remark or other dose. Only some compounds are listed: those with a hit (about 3.1% of all), similar ones and a draw of the others.

SMILES	Statin myotox sup	HIV Env fusion	PAX8 reporter	GSIS activator	miR-122 sensor	EWS-Fli block
COc1ccc2c3c(n(C)c2c1)[C@@H](CO)N(C(=O)CN1CCOCC1)CC31CCN(C)CC1	/	/	/	29.3	/	/
C[C@H](CO)N1C[C@H](C)[C@H](CN(C)C(=O)c2ccncc2)OCc2ccccc2-c2ccccc2C1=O	-8.2	-4.1[16.7 µM]	-16.9	5.1	/	-3.1
COc1ccc(NC(=O)Nc2ccc3c(c2)CC(=O)N([C@@H](C)CO)C[C@@H](C)[C@H](CN(C)Cc2ccc(C(F)(F)F)cc2)O3)cc1	-15.2	60.5*[16.7 µM]	45.0	-8.3	-8.1[16.7 µM]	21.0
COc1ccc(-c2ccc3c(c2)S(=O)(=O)c2cccc(C(=O)NCCOc4ccccc4Cl)c2C3=O)cc1OC	-1.3	?	-9.2	-4.4	-4.9	57.9*
CCC(=O)Nc1cc(C(C)(C)C)ccc1C(C)=O	/	-0.5	-15.1	66.6*	/	/
CN(C)c1cccc(C(=O)Nc2cc(C(F)(F)F)ccc2-n2cnc3ccccc32)c1	/	/	81.3*	/	/	8.4
COc1ccc(C(=O)NCC(=O)OCC(=O)NC2CCCCCC2)cc1OC	6.6	-3.8	-21.4	64.7*	-6.8	-7.4
OC(CSc1ccncc1)CC(O)c1ccccc1 (stereo not drawn)	/	14.9[16.7 µM]	4.8	/	/	-7.1
CCCc1cc(=O)oc2cc(C)cc(OCC(=O)Nc3ccc(S(N)(=O)=O)cc3)c12	-44.7	6.6	14.7	138.8*	4.6	14.7
Cc1[nH]c2ccccc2c(=O)c1C(=O)/C=C/c1ccccc1	61.1	-12.0	103.2*	-55.7	2.4	49.5
CCCc1cn(CC[C@@H]2CC[C@H](NC(=O)C3CCCC3)[C@H](CO)O2)nn1	-2.9	-1.7[16.7 µM]	-7.2	-2.2	-2.0[16.7 µM]	5.4
COc1ccc(CN(C)C[C@H]2OCCCC[C@H](C)Oc3ccc(NC(=O)Nc4cccc5ccccc45)cc3C(=O)N([C@H](C)CO)C[C@H]2C)cc1	/	28.6[16.7 µM]	-1.1	-20.3	-2.3[16.7 µM]	69.6*
CCCCCCNC(=O)O[C@H]1Cn2c(=O)ccc(=O)n2[C@@H]2CN(S(=O)(=O)c3ccc(C)cc3)C[C@]12O	-7.6	6.2	76.6*	-31.8	-28.2	70.5*
CO[C@@H]1CN(C)C(=O)c2ccc(NC(=O)NC(C)C)cc2OC[C@H](C)N(CC2CC2)C[C@H]1C	7.7	-5.3[16.7 µM]	8.9	0.8	8.2[16.7 µM]	7.6
CCOc1cc(C(=O)OCC(=O)Nc2cc(C)on2)ccc1OCC(C)C	/	-57.5	26.6	-7.2	/	1.5
COCCn1c(=NC(=O)c2cc(Cl)sc2Cl)sc2cc(S(N)(=O)=O)ccc21	/	5.6	-12.6	169.7*	/	/
Cc1c(CC(=O)O)c(=O)oc2c(C)c(OCc3ccccc3)ccc12	2.6	-8.2	-7.0	0.9	4.0	5.0
CN(C)Cc1csc(NC(=O)Nc2ccccc2Oc2ccccc2)n1	72.8*	19.1	-31.5	-9.5	-3.1	13.7
COC1(OC)C=CC(=O)C=C1NC(=O)c1ccccc1OC(C)=O	-6.9	-64.9	68.8*	-22.1	/	55.2*
CNC(=O)C[C@H]1CC[C@@H]2[C@H](COC[C@@H](O)CN2Cc2ccccc2F)O1	-2.4	/	/	28.8	-4.7[16.7 µM]	/
O=S(=O)(NCc1cccnc1)c1ccc(Cl)c(Cl)c1Cl	-1.1	/	/	/	19.2	/
COc1ccc2[nH]c(=O)c(CN(Cc3cccs3)Cc3nnnn3Cc3ccccc3)cc2c1	0.0	98.2*	18.0	/	3.3	/
CCc1ccc(C(=O)COC(=O)c2cc([N+](=O)[O-])ccc2N2CCOCC2)cc1	-9.7	?	37.1	7.1	/	?
O=C(CN1CCOCC1)NCC[C@H]1CC[C@H](NS(=O)(=O)c2ccc(F)cc2)[C@@H](CO)O1	-6.8	2.0[16.7 µM]	8.3	20.6	6.6[16.7 µM]	-0.1
Cc1cc(C)nc(Nc2nc(C(N)CCc3ccccc3)cs2)n1 (stereo not drawn)	-29.1	74.1*	3.9	-12.6	2.9	2.8
SMILES	Statin myotox sup	HIV Env fusion	PAX8 reporter	GSIS activator	miR-122 sensor	EWS-Fli block
CN(C)c1ccnc2c[cH-]cc12.[Fe].c1ccc(-[c-]2[c-](-c3ccccc3)[c-](-c3ccccc3)[c-](-c3ccccc3)[c-]2-c2ccccc2)cc1 (stereo not drawn)	-16.0	57.4*	8.4	/	-1.4	17.3
O=C(Nc1nnc(CCS(=O)(=O)c2ccc3ccccc3c2)s1)c1cccs1	1.7	41.5	-1.8	106.4*	-5.3	/
O=C(Nc1ccccc1)c1cccc(N2C(=O)CCC2=O)c1	96.6*	/	/	8.3	6.0	/
CC1=C(C#N)C(c2ccccc2)C2=C(N1)c1ccccc1C2=O (stereo not drawn)	4.6	39.1	31.7	-26.8	-0.7	37.1
CCCCCc1cc(=O)oc2c(C(CCN(CC)CC)c3cc(OC)c(OC)c(OC)c3)c(OC)cc(OC)c12 (stereo not drawn)	-2.2	-7.8	14.8	62.9*	-24.7	50.6*
O=C(CN1CCOCC1)N1CC[C@@H]2[C@@H](CO)Nc3ccc(-c4ccccc4)cc3[C@@H]21	8.2	/	11.8	-3.4	-3.5[16.7 µM]	-9.5
N#Cc1c(N)n(C2CCCCC2)c2nc3ccccc3nc12	-1.3	/	/	43.1*	4.7	/
NC(=O)COC(=O)[C@H](Cc1ccccc1)NS(=O)(=O)c1ccc2c(c1)OCCO2	5.7	0.3	-2.5	-10.7	1.0	-3.0
CCOC(=O)CCCCCC(=O)Nc1ccc2c(c1)C(=O)N([C@@H](C)CO)C[C@H](C)[C@H](CN(C)S(C)(=O)=O)O2	/	/	/	-0.8	/	/
CC(C)NC(=O)Nc1ccc2c(c1)C(=O)N([C@@H](C)CO)C[C@@H](C)[C@@H](CN(C)C(=O)Cc1ccccc1)OCCCC[C@H](C)O2	/	24.7[16.7 µM]	-0.2	29.2	-1.9[16.7 µM]	/
CC(C)(C)[S@@](=O)N1Cc2cc(C(=O)N3CCOCC3)nc(-c3cccc(Br)c3)c2[C@H]1CCO	/	/	-10.3	10.2	/	-5.2
C[C@H](CO)N1C[C@H](C)[C@@H](CN(C)Cc2ccc(Oc3ccccc3)cc2)Oc2ccc(NS(=O)(=O)c3cccs3)cc2C1=O	-33.1	/	/	-31.9	-3.4[16.7 µM]	4.2
C=CCSc1nc(=O)n2ccccc2n1	100.1*	13.2	15.1	17.4	-1.0	-7.2
O=C(NCCCc1nc2ccccc2[nH]1)c1ccco1	2.3	84.1*	/	25.8	-5.1	9.3
CC(C(=O)NCc1ccccc1)N1C(=O)C2CC=C(Cl)CC2C1=O (stereo not drawn)	-2.5	/	/	/	-7.2	/
O=C(CCCN1C(=O)/C(=C/c2cccc(Br)c2)SC1=S)Nc1ccccn1	-6.7	-27.7	110.2*	/	0.7	/
COc1ccccc1NC(=O)N[C@@H]1C=C[C@@H](CC(=O)N[C@@H](C)c2ccccc2)O[C@H]1CO	-4.7	-2.9[16.7 µM]	11.0	0.1	/	-7.0
CCCCCCCCN1C(=O)[C@H](CC(=O)N2CCCCC2)C[C@@]2(C(=O)OC)CC(C)(C)CC=C12	/	27.7	1.6	81.3*	/	-6.7
COc1ccc(CN(C)C[C@H]2Oc3ccc(NC(=O)Nc4ccc5c(c4)OCO5)cc3C(=O)N([C@H](C)CO)C[C@H]2C)cc1	4.1	-0.4[16.7 µM]	/	-13.9	4.8[16.7 µM]	-6.7
COC(=O)[C@]12CCCCC=C1N(Cc1ccc3c(c1)OCO3)C(=O)[C@H](CC(=O)N1CCN(C(=O)c3ccco3)CC1)C2	/	-16.6	26.7	-27.1	/	2.6
COc1ccc(CN2CCNC(=O)C2CC(=O)NCCc2nc(C)c3c(n2)CCC3)cc1C (stereo not drawn)	2.4	9.5	1.8	-4.0	-5.9	/
